Measured values from the supplement of paper PMC4206461.
Unmarked numbers belong to inactive results.

system: Pseudomonas aeruginosa PA14 dppA1-A5 penta mutant + pBBR5.DppA1 (PA14_58350); test: respiration area under curve with compound as sole nitrogen source, 24 h (OmniLog AUC (arbitrary units)); higher = more respiration / better utilisation as nitrogen source
Description: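 Biolog Phenotype MicroArray plates PM6-PM8: each di/tripeptide is the sole nitrogen source. Tetrazolium reduction was read in the OmniLog for 24 h at 37°C and summarised as area under the respiration curve (arbitrary units). Values below 2000 count as no respiration. Strain is the SBP penta mutant complemented with DppA1 on a plasmid under its native promoter. Lys/His/Cys peptides are excluded.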

| SMILES | respiration area under curve |
| --- | --- |
| CC(C)C[C@H](NC(=O)CNC(=O)CN)C(=O)O (plate: PM8) | 3880 (active) |
| CC(C)C[C@@H](NC(=O)CNC(=O)CN)C(=O)O (plate: PM8) | 232 |
